# About 100 (0.1%) of roughly 96,000 compounds were called active. The list comes from a sample in which actives are over-represented; it also holds similar structures and randomly drawn compounds. Potency and affinity values are given separately. Unmarked numbers belong to inactive results.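 The calls were made as follows: active = displacement above 50% at 20 µM plus a fluorescence interference ratio under 1.5; inactive = the rest.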
# Biological target: Bcl-2-like protein 10 (Homo sapiens) (UniProt Q9HD36)
# Assay: Bcl-B/TR3 peptide binding disruption – biochemical, fluorescence polarization, FITC-TR3 peptide, selectivity assay for Bfl-1 inhibitor project, primary screen (AID 748);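 also: plate controls were wells without compound for no effect and wells lacking Bcl-B protein for full effect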
# Settings: FP displacement of FITC-TR3 peptide from Bcl-B; at 20 µM; hits give high values
row,Structure (SMILES),displacement [%]
1,Cc1ccc2c(Cl)cc(Cl)c(OCC(=O)NC(=O)NCc3ccco3)c2n1,-8
2,CN(C)S(=O)(=O)N(CC(=O)Nc1cccc(F)c1)c1ccccc1,9.9
3,COC(=O)Nc1c(C)nn(Cc2ccccc2C)c1C,-0.7
4,CN=CC1=C(O)c2ccccc2C1=O,-13.3
5,Cc1cccc(C)c1NC(=O)CSc1nnc(-c2ccco2)c(-c2ccco2)n1,-4.1
6,NC(=O)NC(CC(=O)OCC(=O)NC(=O)NCc1ccco1)c1ccc(Cl)cc1 (configuration not stated),0.6
7,Cc1cc(Cl)cc(Cl)c1OCC(=O)NCc1ccco1,-20.9
8,O=C(Nc1ccc2c(c1)OCO2)c1cnn2c(C(F)(F)F)cc(-c3ccco3)nc12,10.1
9,O=c1c2cc(N3CCOCC3)ccc2[nH]c(=S)n1CCCN1CCCCC1,10.5
10,CCCn1c(=O)c2ccccc2n2c(SCC(=O)c3ccc(F)cc3)nnc12,-0.8
11,Cc1cc(C)nc(Nc2ccc(N3CCOCC3)cc2)n1,37.9
12,CCN(CC)S(=O)(=O)c1cc(C(=O)O)c(Cl)cc1Cl,-5.8
13,O=C(O)c1cc2c([nH]c1=O)CCCC2,-1
14,COCCn1c(=S)[nH]c2cc(OC)c(OC)cc2c1=O,3
15,COc1ccc(C2Nc3ccccc3C(=O)N2c2ccc(C)cc2)cc1Cn1nc(C)c([N+](=O)[O-])c1C (configuration not stated),8.3
16,CCCC(=O)Nc1cccc(-c2nc3cc(C)c(C)cc3o2)c1,-1.8
17,O=C1NC2(CCCCC2)NN1c1ccccc1,-5.6
18,COc1cc(/C=C(/C#N)c2ccc(C)cc2)ccc1Oc1ccc([N+](=O)[O-])cn1,-0.7
19,Cc1cc(C)cc(CC2CC(=O)N(c3ccc(Cl)cn3)C2=O)c1 (configuration not stated),-1
20,O=C(c1cc2c(s1)CCCCC2)N1CCN(c2ncccn2)CC1,-2.1
21,Clc1cccc(/C=N\Nc2nccs2)c1,-14.4
22,CCOC(=O)c1ccc(NC(=O)C(C)N2C(=O)c3ccccc3C2=O)cc1 (configuration not stated),14.6
23,Cc1ccccc1C(=O)c1cccn1CC(=O)NCc1ccc2c(c1)OCO2,-0.3
24,O=C(O)c1cn[nH]c1-n1cnnn1,0.2
25,NC(=O)C1c2ccccc2CSc2ccccc21 (configuration not stated),-22.4
26,O=S(=O)(c1ccc(S(=O)(=O)N2CCCN(Cc3ccccc3)C2)cc1)N1CCCCCC1,0.8

row,Structure (SMILES),displacement [%]
1,CC(=O)c1ccc(N2CCN(c3ncc(C(F)(F)F)cc3Cl)CC2)cc1,-8.1
2,CCOc1cc(C(=O)Nc2ccon2)cc(OCC)c1OCC,-15.8
3,COC(=O)c1cccc(NC(=O)COC(=O)CSc2nc(C)cc(C)n2)c1,-13.3
4,Cc1oc2cc3c(C(=O)N4CCCCC4)c(C)oc3cc2c1C(=O)N1CCCCC1,6.1
5,CCOC(=O)C1C(C#N)=C(N)OC(C)=C1c1ccncc1 (configuration not stated),11.4
6,Cc1nnc(SCC(=O)Nc2cccc(C(F)(F)F)c2)n1Cc1ccco1,4.7
7,O=C(O)C1Nc2c(C(=O)N3CCOCC3)cccc2C2C=CCC12 (configuration not stated),28.7
8,COC(=O)c1ccc(C2Nc3ccc(/C(C)=N/NC(=O)C(OC)c4ccccc4)cc3C3C=CCC32)cc1 (configuration not stated),5.4
9,CS(=O)(=O)N(Cc1ccc(C(=O)Nc2ccccc2Sc2ccccc2)cc1)c1ccccc1,-11.2
10,O=C(O)CCCNc1cc(N2CCC3(CC2)OCCO3)c2noc3c2c1C(=O)c1ccccc1-3,33.8
11,O=C(Cc1cccs1)Nc1nnc(CCc2ccccc2)s1,-0.1
12,CC(C)c1cc(=O)oc2c3c4c(cc12)CCCN4CCC3,59.5
13,CCOCCCNC(=O)C1CCN(C(=O)N(C)C)CC1,3.4
14,Cc1cccc(OCC(=O)Nc2ccc(N3CCN(S(C)(=O)=O)CC3)cc2)c1C,-12.3
15,O=C(O)C(Cc1ccccc1)N1C(=O)c2ccccc2C1=O (configuration not stated),9.7
16,CCOc1ccc(C(=O)Nc2ccc(N3CCCC3)cc2)cc1,35.5
17,CC1CC(C)CN(C(=O)c2cc3c(s2)CCC3)C1 (configuration not stated),0.4
18,COc1ccc(-c2cc(C(F)(F)F)nc(SCC(=O)N3CCOCC3)n2)cc1OC,-2.2
19,Cc1ccc(S(=O)(=O)N2CCCCC2)cc1C(=O)Nc1ccc2cn[nH]c2c1,5.9
20,Cn1c(C(C#N)C(=O)c2ccco2)nc2ccccc21 (configuration not stated),13.4
21,Cc1nnc(NC(=O)COc2ccccc2)s1,-16.7
22,O=C1c2sc3nc4ccccc4n3c2C(=O)N1c1ccccc1Cl,0.8
23,O=C(CSc1ncccc1-c1nc2ccccc2[nH]1)N1CCN(c2ccccc2F)CC1,-0.6
24,Clc1ccc(CN(Cc2ccccc2)C(c2cccs2)c2nnnn2C2CCCC2)cc1 (configuration not stated),-9.7
25,COc1ccc(C2=Nn3c(nnc3-c3ccco3)SC2)cc1OC,5.3
26,Cc1ccc(SCC(=O)Nc2ccc(-c3nnc(-c4ccco4)o3)cc2)cc1,-9.5
